Test results published in PubChem BioAssay (EPA / NIEHS).
Activity calls are given as the source filed them. Rule for the calls: active = hit-call score of the fitted dose curve at least 0.9, where 1 is the maximum; inactive = score below 0.9.

Columns and labels:
[1] = ATG_CRE_CIS: Attagene CIS-FACTORIAL HepG2 Assay for human cAMP Responsive Element (CRE) binding protein 3 (AID 2282926); conditions: HepG2 CRE cis-reporter, Attagene multiplexed mRNA; actives raise or lower the signal
In short: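 Assay format: transient reporter transfection of HepG2, 24 h treatment, total RNA isolation with DNase I step. Reporter abundance read by fluorescence after PCR and capillary separation; DMSO-normalised gain or loss fitting.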

[2] = target: CCAAT/enhancer-binding protein beta (Homo sapiens) (UniProt P17676); test: ATG_C_EBP_CIS: Attagene CIS-FACTORIAL HepG2 Assay for human CCAAT/Enhancer Binding Protein (C/EBP) beta (AID 2282927); conditions: HepG2 Attagene cis-factorial transcription factor reporter; actives raise or lower the signal
Chain of CCAAT/enhancer-binding protein beta (Homo sapiens) (P17676 whole entry, looked up): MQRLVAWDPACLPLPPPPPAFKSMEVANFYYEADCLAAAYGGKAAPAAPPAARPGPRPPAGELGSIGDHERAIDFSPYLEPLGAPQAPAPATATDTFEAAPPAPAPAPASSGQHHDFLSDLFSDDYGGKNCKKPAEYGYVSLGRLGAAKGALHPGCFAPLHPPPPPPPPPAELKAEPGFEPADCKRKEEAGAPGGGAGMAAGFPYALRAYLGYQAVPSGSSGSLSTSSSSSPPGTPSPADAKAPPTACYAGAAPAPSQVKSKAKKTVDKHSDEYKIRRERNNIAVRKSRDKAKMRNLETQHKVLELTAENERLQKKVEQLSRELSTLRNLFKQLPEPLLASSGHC
In short: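 Changes in reporter mRNA, rather than exogenous chimeric receptor activity, reflect native C/EBP signalling in transfected HepG2 cells dosed for 24 h; transcripts are detected by RT-PCR and capillary electrophoresis.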

[3] = ATG_CMV_CIS: Attagene CIS-FACTORIAL HepG2 Assay for human CMV (Internal Marker) (AID 2282928); conditions: HepG2 CMV promoter reporter, transcription factor profiling; actives raise or lower the signal;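 note: endpoint acts as a background internal control marker rather than a target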
In short: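 24 h chemical treatment, HepG2 with transient multi-reporter transfection; RNA → oligo(dT) RT → PCR → 6-FAM extension → HpaI digest → CE fluorescence. Bidirectional fit, DMSO negative control.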

[4] = ATG_DR4_LXR_CIS: Attagene CIS-FACTORIAL HepG2 Assay for human Liver X Receptor (LXR), DR4 submotif (AID 2282929); conditions: HepG2 Attagene DR4 cis-reporter, mRNA transcription; actives raise or lower the signal
In short: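 Readout: reporter transcript fluorescence after RT-PCR and capillary electrophoresis, fitted bidirectionally against DMSO controls. Human HepG2 liver cells carried transiently transfected multiplexed reporter constructs; endogenous transcription factor activity measured 24 h post-dosing.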

[5] = target: Aryl hydrocarbon receptor (Homo sapiens) (UniProt P35869); test: ATG_Ahr_CIS: Attagene CIS-FACTORIAL HepG2 Assay for human Aryl Hydrocarbon Receptor (Ahr) (AID 2282930); conditions: HepG2 AhR cis-factorial reporter transcription; actives raise or lower the signal
Chain of Aryl hydrocarbon receptor (Homo sapiens) (P35869 whole entry, looked up): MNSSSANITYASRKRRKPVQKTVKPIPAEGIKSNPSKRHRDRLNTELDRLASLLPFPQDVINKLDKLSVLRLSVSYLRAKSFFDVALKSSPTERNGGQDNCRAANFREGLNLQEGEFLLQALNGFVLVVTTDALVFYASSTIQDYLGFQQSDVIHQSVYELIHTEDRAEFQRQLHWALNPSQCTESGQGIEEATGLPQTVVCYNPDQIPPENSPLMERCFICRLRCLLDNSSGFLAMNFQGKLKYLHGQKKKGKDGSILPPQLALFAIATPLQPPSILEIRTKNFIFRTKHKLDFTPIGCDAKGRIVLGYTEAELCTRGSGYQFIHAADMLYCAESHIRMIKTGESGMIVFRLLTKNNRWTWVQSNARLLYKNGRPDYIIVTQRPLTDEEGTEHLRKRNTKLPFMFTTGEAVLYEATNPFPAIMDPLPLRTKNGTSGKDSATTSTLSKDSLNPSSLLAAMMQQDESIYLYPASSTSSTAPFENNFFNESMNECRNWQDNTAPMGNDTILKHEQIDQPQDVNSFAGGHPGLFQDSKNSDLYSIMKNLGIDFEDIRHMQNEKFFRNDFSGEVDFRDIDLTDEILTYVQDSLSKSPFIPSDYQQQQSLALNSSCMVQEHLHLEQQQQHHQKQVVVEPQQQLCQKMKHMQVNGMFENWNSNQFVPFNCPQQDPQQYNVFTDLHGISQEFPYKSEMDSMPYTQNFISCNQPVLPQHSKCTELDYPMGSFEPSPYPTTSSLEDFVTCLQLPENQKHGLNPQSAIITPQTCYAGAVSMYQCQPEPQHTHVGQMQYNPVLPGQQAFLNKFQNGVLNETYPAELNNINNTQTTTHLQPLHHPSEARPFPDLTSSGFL
In short: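 HepG2, transient MRTU (cis) transfection, 24 h exposure. RNA → cDNA → PCR → 6-FAM primer extension → HpaI 2 h 37 C → CE. Fit: bidirectional, DMSO baseline.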

Measured: AC50

CCCCS(=O)(=O)Cl
inactive: [1] | [2] | [3] | [4] | [5]

COCC(=O)N(c1c(C)cccc1C)[C@H](C)C(=O)OC
inactive: [1] | [2] | [3] | [4] | [5]

O=S(=O)(C(Cl)(Cl)Cl)C(Cl)(Cl)Cl
active: [1] 15.2 µM
inactive: [2] | [3] | [4] | [5]

O=C(CCl)Nc1ccccc1
active: [1] 13.2 µM | [4] 76 µM
inactive: [2] | [3] | [5]

CC1(C)[C@H](C(=O)O[C@H](C#N)c2cccc(Oc3ccccc3)c2)[C@@H]1/C=C(\Cl)C(F)(F)F
inactive: [1] | [2] | [3] | [4] | [5]

Clc1cc(C(Cl)(Cl)Cl)cnc1Cl
inactive: [1] | [2] | [3] | [5]
active: [4] 8.81 µM

Nc1ccc(-c2ccccc2)cc1
inactive: [1] | [2] | [3] | [4] | [5]

CCCCCCCCCCCCCCC(Br)C(=O)O (stereo not given)
active: [2] 179 µM | [4] 27.4 µM
inactive: [1] | [3] | [5]

O=C=Nc1ccc(Cl)cc1
inactive: [1] | [2] | [3] | [4] | [5]

CCN(N=O)C(N)=O
inactive: [1] | [2] | [3] | [4] | [5]

CC(C)(C)c1ccc(CCOc2ncnc3ccccc23)cc1
inactive: [1] | [2] | [3] | [4] | [5]

Clc1ccc(C(Cl)(Cl)Cl)cn1
inactive: [1] | [2] | [3] | [4]
active: [5] 5.67 µM

C#C[C@]1(O)CC[C@H]2[C@@H]3CCC4=CC(=O)CC[C@]4(C)[C@H]3CC[C@@]21C
inactive: [1] | [2] | [3] | [4] | [5]

Nc1ccc(Br)cc1
inactive: [1] | [2] | [3] | [4]
active: [5] 25.4 µM

C=C(C)C(=O)OCCCCOC(=O)C(=C)C
inactive: [1] | [2] | [3] | [4] | [5]

COC(F)(C(F)(F)C(F)(F)F)C(F)(C(F)(F)F)C(F)(F)F (stereo not given)
inactive: [1] | [2] | [3] | [4] | [5]

FC(F)OCC(F)(F)C(F)(F)F
inactive: [1] | [2] | [3] | [4] | [5]

CC[N+](CC)(CC)CC
inactive: [1] | [2] | [3] | [4] | [5]

CCCSP(=S)(OCC)Oc1ccc(SC)cc1 (stereo not given)
inactive: [1] | [2] | [3] | [4] | [5]

CC(C)(c1ccc(O)c(-c2ccccc2)c1)c1ccc(O)c(-c2ccccc2)c1
inactive: [1] | [2] | [3] | [5]
active: [4] 4.85 µM

O=C(Cl)OCCOCCOC(=O)Cl
inactive: [1] | [2] | [3] | [4] | [5]

CN(CCCC(O)c1cccnc1)N=O (stereo not given)
inactive: [1] | [2] | [3] | [4] | [5]

CCCCN(CCCC)C(=S)S
active: [3] 162 µM | [4] 100 µM
inactive: [1] | [2] | [5]

Brc1ccc(Oc2c(Br)cc(Br)cc2Br)c(Br)c1
inactive: [1] | [2] | [3] | [4] | [5]

C=CCN=C=S
inactive: [1] | [2] | [3] | [4] | [5]

C1CN2CCN1CC2
inactive: [1] | [2] | [3] | [4] | [5]

Cc1cccc(N=Nc2ccc(N(C)C)cc2)c1
inactive: [1] | [2] | [3] | [4]
active: [5] 8.37 µM

CC(=O)CN(CC(C)=O)N=O
inactive: [1] | [2] | [3] | [4] | [5]

CC(F)(F)CC(F)(F)F
inactive: [1] | [2] | [3] | [4] | [5]

CC(C)[C@H](C(=O)OC(C#N)c1cccc(Oc2ccccc2)c1)c1ccc(OC(F)F)cc1 (stereo not given in full)
inactive: [1] | [2] | [3] | [4] | [5]

Cl[C@H]1OCCO[C@@H]1Cl
inactive: [1] | [2] | [3] | [4] | [5]

O=[N+]([O-])c1cc([As](=O)(O)O)ccc1O
inactive: [1] | [2] | [3] | [4] | [5]

CCC[N+](CCC)(CCC)CCC
inactive: [1] | [2] | [3] | [4] | [5]

C=CCOC(N)=O
inactive: [1] | [2] | [3] | [4] | [5]

CCOC(=O)CCN(SN(C)C(=O)Oc1cccc2c1OC(C)(C)C2)C(C)C
inactive: [1] | [2] | [3] | [5]
active: [4] 100 µM

N#Cc1ccccc1Cl
inactive: [1] | [2] | [3] | [4] | [5]

C=CCCl
inactive: [1] | [2] | [3] | [4] | [5]

Brc1ccc(Br)cc1
inactive: [1] | [2] | [3] | [4] | [5]

COc1ccc([N+](=O)[O-])cc1O
inactive: [1] | [2] | [3] | [4] | [5]
